The nature of assay [1]: AP1 Signaling Pathway (AID 357).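 Also: ME-180 reporter cells stimulated with EGF at its EC50 level; % is scaled to controls: 0 for no effect and ±100 for the full control effect.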 A digest of the protocol: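 Beta-lactamase reporter under AP-1 response element, ME-180 background. Stimulus: EC50 EGF. Compound exposure 5 h, 37 °C. Detection: CCF4, 2.5 h RT, 460/530 nm. Values: AC50 from titration.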
Assay [2] concerns the target Cytochrome P450 1A2 (Homo sapiens) (UniProt P05177). Nature of the assay: p450-cyp1a2 (AID 410; calls by dose curve;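 also: -100% = full effect of reference inhibitor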). The gist of the method:
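Read-out is luminescence from luciferin produced by CYP1A2 demethylation of Luciferin-ME (100uM, at Km). Detection reagent stopped the 60 min NADPH-dependent reaction; signals were normalized to 57 uM furafylline.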

Assay [3] can be described thus: NFAT Signaling Pathway (AID 444).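 Also: carbachol stimulus at about its EC50 of 1 µM final; % is scaled to controls: 0 for no effect and ±100 for the full control effect.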 To be noted: Jurkat NFAT-bla M1, carbachol, beta-lactamase ratio, 5 h; at 17.2 µM (top of the series). A digest of the protocol:
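Jurkat cells carrying an NFAT-driven β-lactamase reporter and co-transfected muscarinic M1 receptor were treated with compound plus carbachol (1 uM final, an EC50 level) for 5 h at 37 °C. CCF4 loading followed for 1 h at RT; 460/530 nm ratio gave %activity.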

Assay [4] is described as follows: Stat Signaling Pathway (AID 446).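 Also: ME-180 cervical cancer cells given 40 pM IL-6 alongside compound; SIE-controlled beta-lactamase reporter measured as 460/530 nm FRET emission ratio; % is scaled to controls: 0 for no effect and ±100 for the full control effect.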 A digest of the protocol: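 FRET read-out (405 nm excitation, 460/530 nm emission) of a beta-lactamase reporter under a STAT-inducible element in ME-180 cervical carcinoma cells. Cells with compound receive 40 pM IL-6 for 5 h. Values are normalised to AC90 stimulation and AC90 JAK-inhibitor controls.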
Assay [5] has as its target Glucocorticoid receptor (Homo sapiens) (UniProt P04150). Nature of the assay: GR-GFP Redistribution (AID 450;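 active = compounds whose dose series gives a full or clear partial fitted curve of increased nuclear translocation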; also: potency is read from the fitted curve at half-maximal effect). The following applies: U2OS GR-GFP nuclear translocation, laser cytometry, 2 h.
For assay [6] the target is unchanged. Nature of the assay: GR-EFC Redistribution (AID 451; calls by dose curve; also: potency is read from the fitted curve at half-maximal effect). The following applies: CHO-K1 GR-EFC translocation, beta-gal luminescence, 2 h. A digest of the protocol:
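CHO-K1 cells stably expressing nuclear-localized β-gal enzyme acceptor and GR fused C-terminally to the enzyme donor fragment; ligand-driven nuclear translocation restores β-gal by complementation. Compounds titrated up to 46 uM final, 2 h at 37 °C; luminescence read.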

For assay [7], the target named is Mitogen-activated protein kinase 10 (Mus musculus) (UniProt Q61831). Nature of the assay: JNK3 AlphaScreen Assay (AID 530).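 Also: kinase came from lysate of stimulated human HepG2 cells; signal reports phosphorylation of biotinylated GST-cJun 1-79 at Ser73 with 10 µM ATP; % is scaled to controls: 0 for no effect and ±100 for the full control effect.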 A digest of the protocol:
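Biotinylated GST-cJun(1-79) served as substrate for JNK3 in HepG2 lysates stimulated with IL-1beta and TNF-alpha. ATP was 10 uM final, pH 7.6. Ser73 phosphorylation was quantified by AlphaScreen (680 nm excitation).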

Assay [8] is described as follows: qHTS Assay for Lipid Storage Modulators (AID 1519; calls by dose curve). To be noted: Drosophila S3 cells, BODIPY lipid droplet/cell ratio, laser cytometry, cells loaded with oleic acid; for activity change, negative = inhibition: at 25.7 µM (top of the series). The gist of the method: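 Cells seeded at 5,000 per well were treated with compounds over a concentration series and loaded with oleic acid (400 uM, as added). Lipid droplet fluorescence (488 nm excitation, 500-530 nm channel) was read by laser-scanning cytometry and normalized to 20 uM Triacsin C.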
Background: Quantitative high-throughput screening tests each substance at several concentrations.

Assay [9] concerns the target 3',5'-cyclic-AMP phosphodiesterase 4B (Homo sapiens) (UniProt Q07343). As to the kind of experiment: qHTS Assay for Inhibitors of PDE-IV (AID 607; active = well fitted activation curve with a large enough effect in the main read-out, with a control signal flat, not every such curve was filed as active; also: % of control where 0% means no effect). The gist of the method:
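Cell-based read-out of cAMP via a modified cyclic nucleotide-gated channel and membrane potential dye (535/590 nm) in HEK293 cells expressing PDE4 endogenously. Compounds tested up to 22.9 uM final; 100 uM RO 20-1724 reference.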

Assay [10] concerns the target Ubiquitin carboxyl-terminal hydrolase 1 (Homo sapiens) (UniProt O94782). Nature of the assay: Inhibitors of USP1/UAF1: Pilot qHTS (AID 504865; active = well fitted curve in the direction sought with a large enough effect; an effect the other way counts as inactive or inconclusive;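 also: rhodamine fluorescence freed from ubiquitin-rhodamine substrate followed over time; top concentration of the series differs between compounds; % is scaled to controls: 0 for no effect and ±100 for the full control effect; nearly all actives have a fitted effect of over 35% in size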). A digest of the protocol: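 Kinetic fluorescence assay: 1nM USP1/UAF1, 15 min compound preincubation, then 150nM Ub-Rho; 480/540 nm.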
The target of assay [11] is Cytochrome P450 3A4 (Homo sapiens) (UniProt P08684). Nature of the assay: qHTS Assay for Activators of Cytochrome P450 3A4 (AID 885; active = well fitted curve in the direction sought with a large enough effect; an effect the other way counts as inactive or inconclusive; also: nearly all actives have a fitted effect of over 65% in size). A digest of the protocol:
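Luminescent readout of luciferin formed from 25 uM Luciferin-PPXE (KM level) by 20 nM CYP3A4 in 200 mM KPO4, with 60 min NADPH-driven reaction at room temperature after 10 min compound exposure. Ketoconazole (57 uM) defined 100% inhibition.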

Assay [12] deals with Luciferin 4-monooxygenase (Photinus pyralis) (UniProt P08659). Nature of the assay: Biochemical firefly luciferase enzyme assay for NPC (AID 624030; active = well fitted curve in the direction sought with a large enough effect; an effect the other way counts as inactive or inconclusive;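 also: purified P. pyralis luciferase at 10 nM with luciferin and ATP substrate; 0% = DMSO and -100% = full luciferase inhibition by PTC124 control; nearly all actives have a fitted effect of over 70% in size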). A digest of the protocol: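 Counter-screen for direct inhibition of the luciferase enzyme by approved-drug library compounds, run at 10 nM enzyme in 50 mM Tris acetate (final). Luminescence was read within 5 min of enzyme-buffer addition and normalized to PTC124 versus DMSO (0%).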

Assay [13] is described as follows: S16 Schwann cell PMP22 intronic element firefly luciferase assay (AID 624032; active = well fitted curve in the direction sought with a large enough effect; an effect the other way counts as inactive or inconclusive;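 also: plate controls were DMSO for no effect and PTC124 positive control mean for full effect; nearly all actives have a fitted effect of over 30% in size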). A digest of the protocol:
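Rat S16 Schwann cells stably carrying a PMP22 intronic element-driven Fluc reporter were seeded overnight, then exposed to compounds for 24 h at 37 °C. Luminescence was normalized to PTC124 (positive control) and DMSO (0% activity).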

Assay [14] is described as follows: qHTS profiling for inhibitors of Plasmodium falciparum proliferation (AID 504749; active = well fitted curve in the direction sought with a large enough effect; an effect the other way counts as inactive or inconclusive;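 also: 0% = DMSO vehicle and full inhibition = artemisinin control; nearly all actives have a fitted effect of over 60% in size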). The following applies: P. falciparum in erythrocytes, SYBR Green DNA, 72 h, at 12.8 µM (top of the series). A digest of the protocol: (§1)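 Fluorescence of SYBR Green-bound parasite DNA, read at 485/535 nm, served as the growth measure. Infected erythrocytes were cultured with compound 72 h; artemisinin (0.29 uM) and DMSO wells defined the normalization range.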

Assay [15] concerns C2A. The description is as above. To be noted: P. falciparum in erythrocytes, SYBR Green DNA, 72 h; series mostly up to 28.7 µM. The gist of the method:
as §1

Assay [16] relates to CP185. The description is as above. The following applies: P. falciparum in erythrocytes, SYBR Green DNA, 72 h; series mostly up to 28.7 µM. The gist of the method: as §1
Assay [17] relates to FAB9. The description is as above. The following applies: P. falciparum in erythrocytes, SYBR Green DNA, 72 h; series mostly up to 28.7 µM. The gist of the method: as §1
Setting [18] is: measured here: cell count channel max response.
Setting [19] is: measured here: lipid channel max response.

Records with an inconclusive call do not appear. Calls of active or inactive are those of the source. Unless noted, calls follow the shape of the dose curve; as a rule, active = well fitted curve in either direction with a large enough effect (not every such curve was filed as active); inconclusive = small, poorly fitted or top-dose-only effect, or another doubt; inactive = flat fitted curve, though single readings scatter. Where only a bound is given, the exact number is not on record here.

Cytochrome P450 1A2 (Homo sapiens), sequence (P05177 whole entry, looked up): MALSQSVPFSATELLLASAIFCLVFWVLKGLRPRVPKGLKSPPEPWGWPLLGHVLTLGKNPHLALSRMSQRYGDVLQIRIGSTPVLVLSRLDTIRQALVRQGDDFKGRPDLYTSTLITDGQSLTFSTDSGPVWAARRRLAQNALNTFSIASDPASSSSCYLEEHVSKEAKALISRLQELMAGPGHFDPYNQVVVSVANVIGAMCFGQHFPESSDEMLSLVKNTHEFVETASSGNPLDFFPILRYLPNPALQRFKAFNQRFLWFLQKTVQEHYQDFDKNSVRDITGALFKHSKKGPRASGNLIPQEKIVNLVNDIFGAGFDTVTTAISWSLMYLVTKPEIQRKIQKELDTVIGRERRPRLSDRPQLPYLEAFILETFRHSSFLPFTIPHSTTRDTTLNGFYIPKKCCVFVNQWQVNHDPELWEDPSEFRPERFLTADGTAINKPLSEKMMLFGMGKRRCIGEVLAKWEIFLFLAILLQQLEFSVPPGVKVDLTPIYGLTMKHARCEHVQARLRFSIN
Ubiquitin carboxyl-terminal hydrolase 1 (Homo sapiens), sequence (O94782 whole entry, looked up): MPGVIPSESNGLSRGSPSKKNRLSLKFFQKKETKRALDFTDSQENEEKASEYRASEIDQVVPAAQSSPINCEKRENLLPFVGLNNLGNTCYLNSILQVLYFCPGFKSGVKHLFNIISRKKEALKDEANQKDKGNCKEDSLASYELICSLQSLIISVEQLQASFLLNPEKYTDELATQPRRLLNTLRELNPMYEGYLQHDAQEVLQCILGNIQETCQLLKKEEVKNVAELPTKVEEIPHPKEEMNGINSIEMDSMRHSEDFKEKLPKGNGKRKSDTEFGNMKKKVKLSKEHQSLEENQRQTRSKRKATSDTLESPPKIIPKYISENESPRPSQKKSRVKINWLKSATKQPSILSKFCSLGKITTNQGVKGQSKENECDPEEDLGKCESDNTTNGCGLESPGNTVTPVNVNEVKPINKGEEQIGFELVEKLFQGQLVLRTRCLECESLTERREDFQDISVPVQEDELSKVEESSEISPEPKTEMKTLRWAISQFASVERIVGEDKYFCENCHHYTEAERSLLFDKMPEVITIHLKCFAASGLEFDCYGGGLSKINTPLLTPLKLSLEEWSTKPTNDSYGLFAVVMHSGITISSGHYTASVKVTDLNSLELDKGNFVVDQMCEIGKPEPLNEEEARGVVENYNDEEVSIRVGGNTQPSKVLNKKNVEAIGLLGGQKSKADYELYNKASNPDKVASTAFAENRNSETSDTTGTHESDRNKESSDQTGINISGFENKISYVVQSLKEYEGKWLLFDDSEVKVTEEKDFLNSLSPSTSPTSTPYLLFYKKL
3',5'-cyclic-AMP phosphodiesterase 4B (Homo sapiens), sequence (Q07343 whole entry, looked up): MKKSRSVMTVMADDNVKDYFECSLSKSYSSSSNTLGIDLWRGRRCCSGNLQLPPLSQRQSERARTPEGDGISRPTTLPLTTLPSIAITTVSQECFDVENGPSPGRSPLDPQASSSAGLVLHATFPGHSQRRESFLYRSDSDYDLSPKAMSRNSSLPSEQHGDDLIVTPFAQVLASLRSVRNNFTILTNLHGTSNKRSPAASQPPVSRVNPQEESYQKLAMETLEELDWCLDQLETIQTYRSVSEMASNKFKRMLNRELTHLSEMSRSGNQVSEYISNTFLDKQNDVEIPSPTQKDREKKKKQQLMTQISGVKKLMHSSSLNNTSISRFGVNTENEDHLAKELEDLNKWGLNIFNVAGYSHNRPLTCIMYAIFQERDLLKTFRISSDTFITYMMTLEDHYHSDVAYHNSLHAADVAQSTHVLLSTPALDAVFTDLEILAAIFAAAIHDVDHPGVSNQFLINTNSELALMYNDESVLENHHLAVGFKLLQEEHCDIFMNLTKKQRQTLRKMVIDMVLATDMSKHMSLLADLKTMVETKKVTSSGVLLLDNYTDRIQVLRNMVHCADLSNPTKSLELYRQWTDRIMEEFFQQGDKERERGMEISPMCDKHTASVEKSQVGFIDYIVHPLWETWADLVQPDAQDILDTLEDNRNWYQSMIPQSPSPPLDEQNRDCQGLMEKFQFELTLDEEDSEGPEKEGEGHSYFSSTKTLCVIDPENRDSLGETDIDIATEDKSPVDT
Glucocorticoid receptor (Homo sapiens), sequence (P04150 whole entry, looked up): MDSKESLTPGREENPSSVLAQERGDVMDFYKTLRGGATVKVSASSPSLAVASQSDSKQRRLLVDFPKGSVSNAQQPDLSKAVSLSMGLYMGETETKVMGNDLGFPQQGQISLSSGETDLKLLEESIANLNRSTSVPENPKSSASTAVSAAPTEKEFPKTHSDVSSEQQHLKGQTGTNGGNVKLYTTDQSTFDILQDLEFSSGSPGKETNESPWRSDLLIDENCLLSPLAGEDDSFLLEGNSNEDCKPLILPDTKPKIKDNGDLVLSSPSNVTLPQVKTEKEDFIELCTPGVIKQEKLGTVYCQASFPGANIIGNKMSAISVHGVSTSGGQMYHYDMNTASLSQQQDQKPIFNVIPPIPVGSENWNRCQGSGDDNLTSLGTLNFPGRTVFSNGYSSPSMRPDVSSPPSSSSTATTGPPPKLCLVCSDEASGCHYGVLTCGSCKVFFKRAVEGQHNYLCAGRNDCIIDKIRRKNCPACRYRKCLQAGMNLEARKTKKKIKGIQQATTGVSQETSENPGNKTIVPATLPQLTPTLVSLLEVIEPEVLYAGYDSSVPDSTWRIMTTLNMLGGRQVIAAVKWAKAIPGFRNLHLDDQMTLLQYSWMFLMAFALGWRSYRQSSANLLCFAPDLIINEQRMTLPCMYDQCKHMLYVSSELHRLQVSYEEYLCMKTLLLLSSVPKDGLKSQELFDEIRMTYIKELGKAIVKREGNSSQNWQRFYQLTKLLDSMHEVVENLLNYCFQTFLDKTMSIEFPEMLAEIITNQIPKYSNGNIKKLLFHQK
Luciferin 4-monooxygenase (Photinus pyralis), sequence (P08659 whole entry, looked up): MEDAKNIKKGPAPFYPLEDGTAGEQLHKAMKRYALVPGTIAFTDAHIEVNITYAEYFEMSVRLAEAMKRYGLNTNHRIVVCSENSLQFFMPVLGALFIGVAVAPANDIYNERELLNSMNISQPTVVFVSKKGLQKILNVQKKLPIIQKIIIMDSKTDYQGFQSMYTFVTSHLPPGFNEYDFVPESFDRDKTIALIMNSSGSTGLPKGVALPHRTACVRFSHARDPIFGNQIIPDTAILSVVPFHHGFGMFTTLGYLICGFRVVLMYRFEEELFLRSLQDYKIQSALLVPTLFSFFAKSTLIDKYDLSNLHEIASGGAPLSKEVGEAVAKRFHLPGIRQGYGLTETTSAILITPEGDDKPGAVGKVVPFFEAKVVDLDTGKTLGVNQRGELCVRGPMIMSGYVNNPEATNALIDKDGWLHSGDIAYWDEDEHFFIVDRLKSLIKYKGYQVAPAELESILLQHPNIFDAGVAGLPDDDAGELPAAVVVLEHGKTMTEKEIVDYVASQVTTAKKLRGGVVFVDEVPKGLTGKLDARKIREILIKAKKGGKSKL
Cytochrome P450 3A4 (Homo sapiens), sequence (P08684 whole entry, looked up): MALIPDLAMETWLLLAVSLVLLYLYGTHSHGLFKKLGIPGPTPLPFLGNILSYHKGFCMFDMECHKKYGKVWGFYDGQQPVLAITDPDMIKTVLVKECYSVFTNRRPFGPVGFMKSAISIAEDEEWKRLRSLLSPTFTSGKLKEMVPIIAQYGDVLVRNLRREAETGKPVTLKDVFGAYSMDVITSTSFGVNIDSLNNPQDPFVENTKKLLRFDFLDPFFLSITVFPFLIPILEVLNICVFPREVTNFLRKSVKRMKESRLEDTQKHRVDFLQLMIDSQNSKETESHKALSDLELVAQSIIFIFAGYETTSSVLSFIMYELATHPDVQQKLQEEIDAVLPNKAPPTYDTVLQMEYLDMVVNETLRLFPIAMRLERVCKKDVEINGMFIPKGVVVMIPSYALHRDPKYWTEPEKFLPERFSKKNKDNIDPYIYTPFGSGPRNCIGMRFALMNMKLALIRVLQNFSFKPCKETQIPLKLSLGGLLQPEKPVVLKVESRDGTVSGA

For the compound `CC[C@H]1CN2CC[C@@H]1C[C@H]2[C@@H](O)c1ccnc2ccc(OC)cc12`, the compound was called inactive in assay [1], in assay [4] and in assay [7]. Further, the Potency result in assay [2] is “inactive”. The activity change, negative = inhibition is -20.4% (inactive) in assay [3] and -3.88% (inactive) in assay [8]. Also, the Potency in [5] and in assay [6] was > 20.6 µM (inactive) each time. Further, the max response is -1.96% in assay [8] (setting [18]) and -5.46% in assay [8] (setting [19]).

Take `COC1=C[C@H]2C3=C([C@H]2C1=O)[C@H](NC(C)=O)CCc1cc(OC)c(OC)c(OC)c13`: the compound was classed as inactive in assay [1], in [4] and in assay [7]. Further, the Potency result in [2], in [9] and in assay [10] was “inactive” each time. The figures for the activity change, negative = inhibition in [3] and in [8] were -4.77% (inactive) and 0.263% (inactive), respectively. Moreover, the Potency in assay [5] and in assay [6] was > 20.6 µM (inactive) in each case. Further, the max response is 1.69% in assay [8] (setting [18]) and 2.18% in [8] (setting [19]).

As to `C=C1[C@@H]2CC[C@H]3[C@@]4(C)C[C@@H](O[C@@H]5O[C@H](CO)[C@H](OS(=O)(=O)O)[C@@H](OS(=O)(=O)O)[C@@H]5OC(=O)CC(C)C)C[C@@H](C(=O)O)[C@H]4CC[C@@]3(C2)[C@H]1O`, the call in assay [1], in assay [4] and in assay [7] was inactive. Moreover, the Potency result in assay [2], in assay [9] and in assay [10] was “inactive” in each case. Besides, the activity change, negative = inhibition in assay [3] was 13.2% (inactive); in assay [8] it was -6.46% (inactive). In [5], the Potency is > 20.6 µM (inactive). The max response in assay [8] (setting [18]) was -23.7%; in [8] (setting [19]), -28.9%.

For the compound `C/C=C1\C[N@@+]2(C)CC[C@@]34C(=C(C=O)[C@H]1C[C@H]32)Nc1ccccc14`, the result in assay [1], in assay [4] and in [7] was inactive. The Potency result in [2], in assay [9], in [11] and in assay [10] was “inactive” each time. The figures for the activity change, negative = inhibition in assay [3] and in assay [8] were -3.46% (inactive) and -2.98% (inactive), respectively. Moreover, the Potency in assay [5] and in [6] was > 20.6 µM (inactive) each time. Besides, the max response in assay [8] (setting [18]) was -3.08%; in assay [8] (setting [19]), -5.51%.

On to `CC(C)(C)NC[C@H](O)c1cc(Cl)c(N)c(Cl)c1`, for which the outcome in assay [1], in [4] and in assay [7] was inactive. Besides, the Potency entry in assay [2], in [9] and in assay [10] was “inactive” in each case. The activity change, negative = inhibition was -7.65% (inactive) in [3] and -0.0671% (inactive) in assay [8]. Further, the max response in assay [8] (setting [18]) is 1.84%; in [8] (setting [19]), 2.72%.

With `NCC[C@H](O)C(=O)N[C@H]1C[C@@H](N)[C@@H](O[C@H]2O[C@@H](CN)[C@@H](O)[C@@H](O)[C@@H]2N)[C@@H](O[C@H]2O[C@@H](CO)[C@@H](O)[C@@H]2O)[C@@H]1O`, the call in [1], in assay [4] and in [7] was inactive. Besides, the Potency entry in assay [2], in assay [9], in [10], in [12], in assay [13] and in assay [15] was “inactive” throughout. Besides, the Potency entry in assay [16] and in [17] was “inactive” in each case. Besides, the figures for the activity change, negative = inhibition in assay [3] and in assay [8] were -14.8% (inactive) and -3.44% (inactive), respectively. Also, the max response in assay [8] (setting [18]) was -10.6%; in assay [8] (setting [19]), -13.9%. Moreover, the activity, negative = inhibition in assay [14] (parasite line A) is 12.6% (inactive); in assay [14] (parasite line B), 8.36% (inactive).

(Values after PubChem BioAssay (NCATS).)
